Our source for the growth inhibition, inhibition and outcome values is PubChem BioAssay.

A number with no mark means an inactive call. For some of these results: Potency and affinity values are given separately. Activity calls are given as the source filed them. Unless noted, how the calls were made is not given here.

Assay [1] is described as follows: antimalarial activity against Dd2 strain (AID 2302;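 active means growth inhibition above 50% at the single 2 µM test dose, taken to imply half-maximal potency below 2 µM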;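 further: 0% = DMSO untreated growth and 100% = chloroquine plus artemisinin killed control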). The note with it: P. falciparum Dd2 in RBCs, LDH growth readout, 72 h; at 2 µM; hits give high values.
The nature of assay [2]: HepG2 cytotoxicity, primary screen, cytotoxicity control for P. falciparum antimalarial project, cell-based, ATP luminescence (AID 2303;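 active means inhibition above 50%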;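 further: 0% = DMSO wells and 100% = digitonin-killed cells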). To be noted: HepG2 viability, 24-48 h, at 10 µM, hits give high values.
The target in assay [3] is L-lactate dehydrogenase (Plasmodium falciparum (isolate CDC / Honduras)) (UniProt Q27743). The assay can be described thus: PfLDH activity inhibition – cell lysate, 3D7 strain, counter-screen for P. falciparum growth inhibition project (AID 2304).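 Further: 0% = vehicle and 100% = reference inhibitor.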 To be noted: P. falciparum 3D7 crude extract, LDH APAD/NBT absorbance; at 2 µM; hits give high values.
L-lactate dehydrogenase (Plasmodium falciparum (isolate CDC / Honduras)), sequence (Q27743 whole entry, looked up): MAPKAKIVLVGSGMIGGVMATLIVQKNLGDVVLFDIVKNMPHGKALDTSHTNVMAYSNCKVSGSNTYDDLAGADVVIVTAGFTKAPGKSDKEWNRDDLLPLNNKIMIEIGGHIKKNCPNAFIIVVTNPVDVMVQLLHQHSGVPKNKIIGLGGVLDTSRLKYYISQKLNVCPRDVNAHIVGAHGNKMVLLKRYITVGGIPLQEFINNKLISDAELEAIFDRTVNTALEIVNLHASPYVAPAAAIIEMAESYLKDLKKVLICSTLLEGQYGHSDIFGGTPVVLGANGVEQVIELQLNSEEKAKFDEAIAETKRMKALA
The nature of assay [4]: inhibition of 3D7 malaria parasite growth – strain 3D7 (AID 2306).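 Further: 0% = DMSO wells and 100% = chloroquine plus artemisinin control wells.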 The note with it: P. falciparum 3D7 erythrocytic growth, LDH absorbance, 72 h; at 2 µM; hits give high values.
In assay [5] the target is Calcium-dependent protein kinase 1 (Plasmodium falciparum (isolate 3D7)) (UniProt P62344). Briefly: PfCDPK1 kinase inhibitors, biochemical, TCAMS library (AID 1159585; cut-off not given, nearly all actives have IC50 up to about 0.98 µM;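 further: inhibitors leave more ATP so luminescence rises with inhibition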). To be noted: recombinant PfCDPK1, Kinase-Glo ATP depletion luminescence.
Calcium-dependent protein kinase 1 (Plasmodium falciparum (isolate 3D7)), sequence (P62344 whole entry, looked up): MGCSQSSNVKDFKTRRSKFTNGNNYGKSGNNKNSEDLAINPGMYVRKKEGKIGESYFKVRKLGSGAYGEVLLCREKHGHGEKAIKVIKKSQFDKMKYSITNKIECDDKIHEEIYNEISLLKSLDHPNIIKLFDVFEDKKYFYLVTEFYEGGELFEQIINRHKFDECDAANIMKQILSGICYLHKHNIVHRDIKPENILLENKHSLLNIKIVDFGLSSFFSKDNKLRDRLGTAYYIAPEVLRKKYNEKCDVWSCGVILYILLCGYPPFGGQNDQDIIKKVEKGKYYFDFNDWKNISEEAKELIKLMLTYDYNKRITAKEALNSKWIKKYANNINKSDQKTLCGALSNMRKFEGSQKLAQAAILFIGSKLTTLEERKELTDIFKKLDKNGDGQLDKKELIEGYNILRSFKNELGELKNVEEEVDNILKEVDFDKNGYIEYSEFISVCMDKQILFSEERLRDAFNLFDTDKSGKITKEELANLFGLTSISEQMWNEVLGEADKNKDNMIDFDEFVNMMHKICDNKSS
Assay [6] deals with Plasmodium falciparum protein kinase 6 (PK6, PF3D7_1337100) (UniProt Q8IDW1). The assay can be described thus: PfPK6 kinase inhibitors, biochemical, TCAMS library (AID 1159586). To be noted: recombinant PfPK6, Kinase-Glo ATP depletion luminescence. In general terms: Kinase-Glo measures the ATP left after a reaction by luminescence.
Plasmodium falciparum protein kinase 6 (PK6, PF3D7_1337100), sequence (Q8IDW1 1-305): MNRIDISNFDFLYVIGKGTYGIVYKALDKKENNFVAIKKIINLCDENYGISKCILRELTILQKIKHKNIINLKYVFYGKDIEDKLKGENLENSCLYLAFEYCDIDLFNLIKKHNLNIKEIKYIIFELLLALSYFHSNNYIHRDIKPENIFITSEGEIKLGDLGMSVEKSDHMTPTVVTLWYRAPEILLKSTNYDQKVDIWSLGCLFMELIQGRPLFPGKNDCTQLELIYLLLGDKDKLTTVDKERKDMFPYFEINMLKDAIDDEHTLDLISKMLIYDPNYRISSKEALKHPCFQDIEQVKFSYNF
Assay [7] concerns the target Protein kinase 7 (PK7), Plasmodium falciparum 3D7 (PF3D7_0213400) (UniProt Q7YTF7). The assay can be described thus: inhibition of Plasmodium PK7 catalytic activity – biochemical, TCAMS antimalarial set, Kinase-Glo luminescence (AID 1159587). The note with it: recombinant PfPK7, Kinase-Glo ATP depletion luminescence.
In assay [8] the target is Calcium-dependent protein kinase 4 (Plasmodium falciparum (isolate 3D7)) (UniProt Q8IBS5). Briefly: PfCDPK4 kinase inhibitors, biochemical, TCAMS library (AID 1159588; cut-off not given, nearly all actives have IC50 up to about 0.91 µM). To be noted: recombinant PfCDPK4, Kinase-Glo ATP depletion luminescence.
Calcium-dependent protein kinase 4 (Plasmodium falciparum (isolate 3D7)), sequence (Q8IBS5 whole entry, looked up): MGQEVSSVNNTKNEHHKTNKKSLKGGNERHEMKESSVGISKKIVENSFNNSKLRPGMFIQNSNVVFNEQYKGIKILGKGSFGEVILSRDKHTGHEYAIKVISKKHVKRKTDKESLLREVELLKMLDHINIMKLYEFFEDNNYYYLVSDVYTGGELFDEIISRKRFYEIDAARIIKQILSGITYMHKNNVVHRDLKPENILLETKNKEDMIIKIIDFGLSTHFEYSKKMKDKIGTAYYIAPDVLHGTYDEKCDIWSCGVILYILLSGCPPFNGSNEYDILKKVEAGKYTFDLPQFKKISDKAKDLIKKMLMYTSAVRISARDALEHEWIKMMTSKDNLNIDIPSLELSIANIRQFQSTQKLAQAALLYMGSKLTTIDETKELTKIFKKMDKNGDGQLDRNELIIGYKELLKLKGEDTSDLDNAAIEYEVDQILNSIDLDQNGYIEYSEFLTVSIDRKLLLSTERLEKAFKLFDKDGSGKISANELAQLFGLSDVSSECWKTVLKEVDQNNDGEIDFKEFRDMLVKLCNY

Protein kinase 7 (PK7), Plasmodium falciparum 3D7 (PF3D7_0213400), sequence (Q7YTF7 1-343): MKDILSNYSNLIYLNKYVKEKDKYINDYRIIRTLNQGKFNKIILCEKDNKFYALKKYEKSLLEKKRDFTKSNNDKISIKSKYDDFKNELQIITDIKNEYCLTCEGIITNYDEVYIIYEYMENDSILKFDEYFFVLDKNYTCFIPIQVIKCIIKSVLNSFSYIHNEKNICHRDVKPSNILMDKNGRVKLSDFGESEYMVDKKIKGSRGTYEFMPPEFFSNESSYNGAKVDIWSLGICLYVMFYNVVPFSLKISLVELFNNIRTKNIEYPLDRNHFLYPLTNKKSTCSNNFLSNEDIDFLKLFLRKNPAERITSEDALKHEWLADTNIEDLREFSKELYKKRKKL

As for `COc1ccc(C2NCCc3c2[nH]c2ccccc32)cc1CN1CCN(c2ccc(F)cc2)CC1` (stereo not given), the growth inhibition is 56% (active) in assay [1] and 97% (active) in assay [4]. The results for the inhibition in assay [2] and in assay [3] were 37% and -1%, respectively. In addition, the outcome in assay [5], in assay [6], in assay [7] and in assay [8] was inactive.
Consider `N=C(N)c1cc(Cl)cc(NC(=O)Nc2cc(Cl)cc(C(=N)N)c2)c1`, for which the growth inhibition in assay [1] and in assay [4] was 92% (active) each time. Also, the figures for the inhibition in assay [2] and in assay [3] were 4% and -7%, respectively. Moreover, the outcome in assay [5], in assay [6], in assay [7] and in assay [8] was inactive.
As to `CC1CCCC(Nc2noc(-c3sccc3Br)n2)C1` (stereo not given), the growth inhibition in assay [1] is 99% (active); in assay [4] it was 102% (active). Further, the inhibition – broadly, the drop in the measured response relative to a control, in per cent – in assay [2] was 7%; in assay [3], 0%. Further, the outcome in assay [5], in assay [6], in assay [7] and in assay [8] was inactive.
With `COc1ccc2c(OC)c(CNCCCCCCNCc3ccc4cc(OC)ccc4c3OC)ccc2c1`, the growth inhibition is 49% in assay [1] and 98% (active) in assay [4]. Moreover, the figures for the inhibition in assay [2] and in assay [3] were 100% (active) and 4%, respectively. Further, the result in assay [5], in assay [6], in assay [7] and in assay [8] was inactive.
In the case of `Fc1cccc(CNc2ncc(-c3ccsc3)c(-c3nccs3)n2)c1`, the growth inhibition in assay [1] is 85% (active); in assay [4], 91% (active). Moreover, the inhibition was 15% in assay [2] and 0% in assay [3]. Also, the outcome in assay [5], in assay [6], in assay [7] and in assay [8] was inactive.
Take `CS(=O)(=O)CCNC(=O)c1ccc(-c2cc3c(Nc4ccc5c(cnn5Cc5ccccc5)c4)ncnc3cn2)o1`: the growth inhibition in assay [1] is 46%; in assay [4], 97% (active). Moreover, the values for the inhibition in assay [2] and in assay [3] were 6% and -1%, respectively. Moreover, the outcome in assay [5], in assay [6], in assay [7] and in assay [8] was inactive.
For the compound `COc1ccc(Cl)cc1N1CCN(CCCNC(=O)c2ccc(-c3nc4ccncc4[nH]3)c(Br)c2)CC1`, the growth inhibition is 15% in assay [1] and 86% (active) in assay [4]. The inhibition was 5% in assay [2] and 4% in assay [3]. For the same compound, the result in assay [5], in assay [6], in assay [7] and in assay [8] was inactive.
For the compound `N=C(N)CCN(Cc1ccc(Cl)cc1)c1ccc(Cl)cc1`, the growth inhibition is 92% (active) in assay [1] and 96% (active) in assay [4]. The inhibition in assay [2] was 22%; in assay [3] it was 5%. For the same compound, the result in assay [5], in assay [6], in assay [7] and in assay [8] was inactive.
`NC1=NC2(CCCCC2)N(OCCCCCCc2ccccc2)C(N)=N1`: the growth inhibition in assay [1] was 69% (active); in assay [4], 100% (active). For the same compound, the inhibition in assay [2] was 73% (active); in assay [3], -2%. Also, the result in assay [5], in assay [6], in assay [7] and in assay [8] was inactive.
Regarding `COc1cccc2cc(C(=O)N[C@@H](CC(C)C)C(=O)N[C@H](/C=N/NC(=O)OC(C)(C)C)CC(C)C)oc12`, the figures for the growth inhibition in assay [1] and in assay [4] were 57% (active) and 88% (active), respectively. Also, the values for the inhibition in assay [2] and in assay [3] were 8% and -2%, respectively. In addition, the outcome in assay [5], in assay [6], in assay [7] and in assay [8] was inactive.
On to `COc1cc2nc(NCC3CCN(c4nc(N)c5cc(OC)c(OC)cc5n4)CC3)nc(N)c2cc1OC`, for which the growth inhibition in assay [1] is 73% (active); in assay [4], 92% (active). The inhibition in assay [2] was 12%; in assay [3], -2%. For the same compound, the result in assay [5], in assay [6], in assay [7] and in assay [8] was inactive.
Turning to `COc1ccc2ncc(F)c(NC(=O)C3CCC(NCc4cc5c(F)cccc5[nH]4)CC3)c2n1` (stereo not given), the figures for the growth inhibition in assay [1] and in assay [4] were 29% and 91% (active), respectively. The inhibition in assay [2] is 39%; in assay [3] it was -1%. Also, the outcome in assay [5], in assay [6], in assay [7] and in assay [8] was inactive.
As for `COc1cc(NC(=O)/C=C/c2cc(F)cc(F)c2F)cc(OCCN2CCCCC2)c1`, the growth inhibition in assay [1] was 80% (active); in assay [4], 102% (active). Also, the figures for the inhibition in assay [2] and in assay [3] were 10% and 0%, respectively. For the same compound, the outcome in assay [5], in assay [6], in assay [7] and in assay [8] was inactive.
For `COc1ccc2c(c1)CCN(CCN1CCC(CNC(=O)c3ccc(-c4ccc(C#N)cc4)cc3)CC1)C2`, the growth inhibition in assay [1] was 51% (active); in assay [4] it was 100% (active). In addition, the inhibition in assay [2] is 40%; in assay [3], 2%. In addition, the result in assay [5], in assay [6], in assay [7] and in assay [8] was inactive.
As to `O=C(Nc1ccccc1)Nc1cccc(-c2ccc(-c3nc4ccc(C(F)(F)F)cc4[nH]3)cc2)c1`, the growth inhibition in assay [1] is 37%; in assay [4] it was 101% (active). For the same compound, the inhibition in assay [2] was 48%; in assay [3], -3%. The outcome in assay [5], in assay [6], in assay [7] and in assay [8] was inactive.
`O=C(Nc1cccc(-c2nn3ncccc3c2-c2ccnc(Nc3cccc(C(F)(F)F)c3)n2)c1)c1c(F)cccc1F`: the values for the growth inhibition in assay [1] and in assay [4] were 68% (active) and 97% (active), respectively. Also, the inhibition in assay [2] was 49%; in assay [3], -2%. The result in assay [5], in assay [6], in assay [7] and in assay [8] was inactive.
For `O=C(NCc1cccc2ccccc12)c1ccc(CNC2CCN(Cc3ccccc3)CC2)cc1`, the growth inhibition in assay [1] is 88% (active); in assay [4], 101% (active). Besides, the values for the inhibition in assay [2] and in assay [3] were 15% and 5%, respectively. Moreover, the outcome in assay [5], in assay [6], in assay [7] and in assay [8] was inactive.
In the case of `Cc1cc(N[C@@H](CC(C)C)C(=O)NCCc2ccccc2)nc(Nc2ccccc2)n1`, the growth inhibition in assay [1] is 38%; in assay [4], 100% (active). The inhibition in assay [2] and in assay [3] was 1% throughout. In addition, the outcome in assay [5], in assay [6], in assay [7] and in assay [8] was inactive.
With `COc1ccc2nccc([C@@H](O)CN3CCC(NCc4ccc5nsnc5c4)CC3)c2c1`, the growth inhibition was 64% (active) in assay [1] and 95% (active) in assay [4]. Also, the inhibition in assay [2] is 12%; in assay [3], 3%. Moreover, the outcome in assay [5], in assay [6], in assay [7] and in assay [8] was inactive.
In the case of `CN1CCC(N2CCN(Cc3ccc(-c4cccc(-c5nc6ccc(F)cc6[nH]5)c4)cc3)CC2)CC1`, the growth inhibition was 99% (active) in assay [1] and 101% (active) in assay [4]. Also, the inhibition in assay [2] was 67% (active); in assay [3] it was -1%. In addition, the outcome in assay [5], in assay [6], in assay [7] and in assay [8] was inactive.
